An excerpt weighted towards active compounds, which were near 10% of everything screened.
FLuc inh-1 = Photinus pyralis luciferase inhibition. P08659. purified P. pyralis luciferase, luminescence, biochemical. Potency, µM (highest dose often 115 µM), hits mostly inhibitors. actives 2.5% (n = 76,000). AID 1347043; also: % is scaled to controls: 0 for no effect and ±100 for the full control effect; nearly all actives have a fitted effect of over 65% in size
Target sequence (P08659 whole entry, looked up): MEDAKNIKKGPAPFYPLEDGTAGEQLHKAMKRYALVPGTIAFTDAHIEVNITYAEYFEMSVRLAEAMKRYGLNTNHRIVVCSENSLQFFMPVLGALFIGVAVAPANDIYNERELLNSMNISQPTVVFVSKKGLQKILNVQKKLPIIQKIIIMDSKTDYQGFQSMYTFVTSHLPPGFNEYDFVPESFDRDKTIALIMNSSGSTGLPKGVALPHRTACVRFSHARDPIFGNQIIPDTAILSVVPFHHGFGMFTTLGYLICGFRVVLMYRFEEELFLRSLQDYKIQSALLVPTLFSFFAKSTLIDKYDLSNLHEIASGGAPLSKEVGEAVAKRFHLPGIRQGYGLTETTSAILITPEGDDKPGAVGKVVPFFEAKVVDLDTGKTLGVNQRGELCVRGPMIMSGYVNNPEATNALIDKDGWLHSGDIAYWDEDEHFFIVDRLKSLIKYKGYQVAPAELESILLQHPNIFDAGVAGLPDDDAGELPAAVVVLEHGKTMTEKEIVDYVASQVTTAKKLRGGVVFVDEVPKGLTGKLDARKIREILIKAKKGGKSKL
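Purified P. pyralis luciferase (10nM final) in 50mM Tris acetate pH 7.5, 10mM Mg acetate, 0.01% Tween-20, 0.05% BSA with 10uM D-luciferin and 10uM ATP. Compounds titrated qHTS. Luminescence imaged on CCD.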
HEK293 tox = HEK 293 cell cytotoxicity | Potency, µM (highest dose often 115 µM), without a hit: at the highest dose activity change, negative = cytotoxicity, actives largely listed as inhibitors | HEK 293 viability, ATP luminescence (CellTiter-Glo), 48-72 h | AID 1345083 | actives 6.6% (n = 94,000); also: % is scaled to controls: 0 for no effect and ±100 for the full control effect; nearly all actives have a fitted effect of over 60% in size
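Read-out: CellTiter-Glo ATP luminescence. Cells: HEK 293, 250 cells/well. Exposure: 48 or 72 hr, 37 degree Celsius.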
hNpr1 antagonist = human Npr1 receptor antagonism. AID 1347048. P16066. actives 1.6% (n = 76,000). Potency, µM (titrated, usually from 46.3 µM), without a hit: top-dose activity change, negative = inhibition, most hits filed as inhibitors. HEK293 hNpr1 GloSensor cGMP, ANP-stimulated luminescence; calls by dose curve; also: % is scaled to controls: 0 for no effect and ±100 for the full control effect; nearly all actives have a fitted effect of over 60% in size
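Compound pre-incubated 30 min at room temperature on GloSensor-loaded HEK293 cells stably carrying hNpr1 and the pGS-40F cGMP biosensor. Stimulation uses hNppA at 0.1 nM final; luminescence is taken at baseline and 20 min post-agonist.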
GPT2 inhibitor = GPT2 alanine aminotransferase inhibition; Recombinant GPT2, coupled pyruvate oxidase/HRP Amplex Red fluorescence; Potency, µM (titrated, usually from 57.7 µM), inactives show at the top dose activity change, negative = inhibition, hits mostly inhibitors; actives 0.25% (n = 100,000); AID 1671188; also: % is scaled to controls: 0 for no effect and ±100 for the full control effect; nearly all actives have a fitted effect of over 60% in size
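Inhibition is scored from Amplex Red fluorescence generated when pyruvate oxidase and HRP act on pyruvate released by GPT2. Reactions contain 10ng/uL enzyme, 250uM a-KG and 2mM L-alanine and run 30 min at room temperature.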
3T3 cytotox = NIH 3T3 cell cytotoxicity. NIH 3T3 viability, CellTiter-Glo ATP luminescence, 48-72 h. actives 4.3% (n = 94,000). Potency, µM (highest dose often 96.7 µM), without a hit: at the highest dose activity change, negative = cytotoxicity, most hits filed as inhibitors; also: % is scaled to controls: 0 for no effect and ±100 for the full control effect; nearly all actives have a fitted effect of over 55% in size
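Mouse fibroblast NIH 3T3 cells, 400 per well, received compound via pintool and were incubated for 48 or 72 hr prior to CellTiter-Glo ATP luminescence measurement.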
FLuc SDR -ATP = binders stabilizing firefly luciferase, without ATP. shares compounds with FLuc inh-1. Purified FLuc-C-HiBiT, Nano-Glo HiBiT luminescence, no ATP. Potency, µM (top dose mostly 32.7 µM), without a hit: top-dose activation (signal gain), usual class: activators. actives 7.8% (n = 1,300); also: nearly all actives have a fitted effect of over 55% in size
FLuc SDR ATP = firefly luciferase binding stabilization, ATP added; Potency, µM (titrated, usually from 32.7 µM), for the others: at the top dose activation (gain of signal), most hits filed as activators; AID 1963319; shares compounds with FLuc inh-1; purified FLuc-C-HiBiT + ATP, HiBiT complementation luminescence; actives 8.7% (n = 1,300);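 also: signal reports ligand binding via conformational change of the enzyme rather than luciferase catalysis; % of control where 0% means no effect; nearly all actives have a fitted effect of over 55% in size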
FLuc inh-2 = firefly luciferase enzyme inhibition; Potency, µM (series often up to 32.7 µM), without a hit: at the highest dose activity change, negative = inhibition, most hits filed as inhibitors; AID 1963320; purified FLuc-C-HiBiT enzyme, luciferin luminescence; actives 42% (n = 1,300); shares compounds with FLuc inh-1; also: % is scaled to controls: 0 for no effect and ±100 for the full control effect; nearly all actives have a fitted effect of over 70% in size
Numbers without * were called inactive; i = inactive; ? = inconclusive; . = no result shown; [ ] = another dose, or the depositor's remark. Unless noted, calls follow the shape of the dose curve; as a rule, active = well fitted curve in the direction sought with a large enough effect; inconclusive = small, poorly fitted or top-dose-only effect, or another doubt; inactive = no such curve, though single readings can be large; an effect the other way counts as inactive or inconclusive. Potency is read from the fitted curve at half-maximal effect.

SMILES	FLuc inh-1	HEK293 tox	hNpr1 antagonist	GPT2 inhibitor	3T3 cytotox	FLuc SDR -ATP	FLuc SDR ATP	FLuc inh-2
COc1ccccc1-c1noc(-c2ccc(N3CCN(C)CC3)c([N+](=O)[O-])c2)n1	.	.	.	.	.	?	?	5µM*
Cc1ccccc1-c1cccc(COc2cnc3c(ccn3CC(=O)O)c2)c1	.	.	.	.	.	9%[49.3 µM]	6%[49.3 µM]	?
CC(=O)N1CCC(N2CCC(Cc3ccc(CCC(=O)N(C)C)cc3)CC2)CC1	.	-23%	.	-77%	-21%	.	.	.
O=C(O)c1ccc(-c2nnc3ccc(NC(=O)C4CCC4)cn23)cc1	10µM*	19%	2%	i	-21%	?	?	?
Cc1cccc(S(=O)(=O)N2CC(C(=O)NC3CCCCC3)C3(CCOCC3)C2)c1 (stereo unspecified)	i	-12%	0%	0%	?	.	.	.
CN(c1ccccc1)c1ccc2ncn(C3CC3)c(=O)c2n1	1.3µM*	?	16µM*	-5%[88.5 µM]	?	18µM*	7.2µM*	5.7µM*
CC(CCc1ccc(O)cc1)N1CCOc2c(O)cc(-c3nc4ccccc4s3)cc2C1 (stereo unspecified)	.	.	.	.	.	14%	12%	-8%
Cc1nc2cccnc2n1CC1CCCN(C(=O)Nc2ccc3c(c2)OCCO3)C1 (stereo unspecified)	i	?	2%	i	-2%	.	.	.
O=C(NC1CCCC1)N1c2ccccc2CC1c1noc(C2CCOCC2)n1 (stereo unspecified)	5µM*	?	-28%	-9%	-17%	23%	18%	?
N#Cc1cccnc1N1CCCC(CO)(CCCc2ccccc2)C1 (stereo unspecified)	i	?	-3%	1%	?	.	.	.
CCc1n[nH]c(CC2CCN(C(=O)Nc3ccc4c(c3)OCCO4)CC2)n1	7.9µM*	3%	-28%	i	i	21%	16%	?
C=CCS(=O)(=O)N1CCCC(CCc2cccc(OC)c2)C1 (stereo unspecified)	i	?	-1%	?	-29%	.	.	.
OC(c1nc(Nc2ccc(Oc3ccccc3)cc2)n[nH]1)C1CC1 (stereo unspecified)	14µM*	?	-22%[70.6 µM]	-10%[88.5 µM]	?	17%[49.3 µM]	11%[49.3 µM]	?
CN1Cc2ncnc(N3CCN(Cc4ccccc4)CC3)c2CN(c2ccc([N+](=O)[O-])cc2)C1=O	i	-8%	0%	i	?	.	.	.
O=C(Nc1cnc(-c2ccccc2)nc1)C1CCCCC1	1µM*	-9%	?	i	i	?	?	2µM*
Cc1ccc2oc(=O)c(-c3nc(-c4cccs4)no3)cc2c1	.	.	.	.	.	14%	13%	-14%
O=C(O)c1cccc2c1CCN2C(=O)Nc1ccc(F)cc1	0.0079µM*	8.9µM*	0.32µM*	-15%	?	11µM*	0.0062µM*	0.0035µM*
Cc1ccc2nc(-c3ccc(NC(=O)c4ccc(S(C)(=O)=O)cc4)cc3)sc2c1	.	.	.	.	.	13%	8%	-1%
COCCNc1ncnc2c1CCN(C(=O)CCc1n[nH]c(C)n1)CC2	i	-19%	-2%	3%	-3%	.	.	.
CC1CCN(c2ncnc3c2cnn3-c2ccc(F)cc2)CC1	.	.	.	.	.	19%	19%	11µM*
Cc1ccc2nc(-c3ccc(NC(=O)c4ccccc4S(C)(=O)=O)cc3)sc2c1	.	.	.	.	.	13%	13%	?
Cn1cc(-c2ccc(Cl)cc2)cc1C(=O)O	?	?	-4%	i	?	10%	10%	-15%
CN(C)C1CCN(c2ccc(-c3nc(CCCc4ccccc4)no3)cn2)CC1	5.6µM*	28µM*	-15%	-7%	35µM*	11%	13%	-17%
O=C(c1ccoc1)N1CCC2(CC1)N=C(c1cccc(Br)c1)NO2	i	-8%	-1%	i	-18%	.	.	.
CCCN1C(=O)Cc2cc(C(=O)N3CCN(c4ccccc4Cl)CC3)ccc21	i	?	-2%	?	?	.	.	.
SMILES	FLuc inh-1	HEK293 tox	hNpr1 antagonist	GPT2 inhibitor	3T3 cytotox	FLuc SDR -ATP	FLuc SDR ATP	FLuc inh-2
CN(C)c1ccc(-c2nc(C3CC(=O)N(c4ccc(F)cc4)C3)no2)cc1 (stereo unspecified)	i	1%	-1%	i	-2%	.	.	.
CCCNC(=O)CCC1CCN(c2cc(NCCC)ncn2)CC1	?	1%	-3%	i	-11%	.	.	.
O=C(c1ccccc1)N1CCC2(CC1)C(=O)NN=C2c1cccnc1	i	1%	0%	i	-11%	.	.	.
COc1ccc(F)cc1S(=O)(=O)N1CCC(CC(=O)NCc2ccccc2)C1 (stereo unspecified)	i	-11%	0%	-6%	-10%	.	.	.
Fc1ccc(-c2[nH]ncc2CN(Cc2cccnc2)Cc2cccnc2)cc1	i	?	-7%	-44%	?	.	.	.
O=c1[nH]nc2n1CCCCC2	i	-10%	11%	i	-12%	13%	11%	-3%
COc1ccc(Nc2cnc3ccc(N(C)Cc4cccnc4)nn23)cc1	i	?	-15%[70.6 µM]	1%[88.5 µM]	?	.	.	.
COc1cc(CNc2nc(-c3c(C)noc3C)cc3cc(CN(C)C)oc23)cc(OC)c1	i	?	-2%[70.6 µM]	i	?	.	.	.
COc1ccc(CCC(=O)N2CC(c3nnc(C(C)C)o3)C3(CCOCC3)C2)cc1 (stereo unspecified)	i	-18%	-1%	-1%	-18%	.	.	.
Cc1c(C(=O)Nc2ccc(C(=O)O)cc2)nnn1-c1ccccc1	.	.	.	.	.	7µM*	0.078µM*	0.078µM*
O=S(=O)(c1ccccc1)N1CCC(c2nc(CCOCC3CC3)no2)C1 (stereo unspecified)	i	i	-1%	1%	?	.	.	.
COc1ccc(C(=O)NC2CCN(c3cc(C(F)(F)F)ncn3)CC2)cc1	i	-7%	-4%	2%	?	.	.	.
Cc1cccc(NC(=O)N2CCC3(CC2)CC(N(C2CC2)S(C)(=O)=O)CCO3)c1 (stereo unspecified)	i	-13%	-14%	i	-20%	.	.	.
COC(=O)C1=C(C)N(Cc2cccc([N+](=O)[O-])c2)C(=O)CC1c1ccccc1Cl (stereo unspecified)	i	?	-7%	-4%	-1%	.	.	.
NC(=O)CN1CCC2(CC1)CCN(C(=O)Cc1cnc[nH]1)CC2CO (stereo unspecified)	i	i	0%	2%	4%	.	.	.
Cc1ccc(C(=O)N2CCN(C(=O)c3nc4cccnc4n(Cc4ccccc4)c3=O)CC2)cc1	.	-5%	.	i	-29%	.	.	.
CN(C)C(=O)N1CCC(C(=O)N2CCC3(CC2)CC(=O)Nc2ccccc2O3)C1 (stereo unspecified)	.	0%	.	i	i	.	.	.
Cc1ccc2nc(-c3cccc(NC(=O)CSc4ccc(Cl)cc4)c3)oc2c1	.	.	.	.	.	31%	18%	?

Screening results: PubChem BioAssay, National Center for Advancing Translational Sciences (NCATS)
